For 110 compounds, INHIBITION results are on record in ChEMBL document CHEMBL4513216, “Probing the Open Global Health Chemical Diversity Library for Multistage-Active Starting Points for Next-Generation Antimalarials” (ACS Infect Dis, 2020).

Screen size: about 65,000 compounds; about 2,100 (3.2%) showed an effect of 50% or more. The median lay at about -52%. The sample holds strong results, similar compounds and a random draw of the others, so the mix is not that of the screen.

The test has as its system Plasmodium falciparum. The test is described as follows: Screen against P. falciparum Asexual Blood Stage (ABS), at 5uM. The test is classed as functional, Dd2. The following applies: tested at 5 uM.
On to `COC(=O)[C@@H]1C[C@H](NC(=O)c2cc(=O)[nH]c3ccc(C)cc23)CN1C`, for which the INHIBITION was 5.12%.
As for `CC(C)n1ccnc1CN1CCCN(C(=O)c2cnc[nH]2)CC1`, the INHIBITION was determined as 60.4%.
For `Cc1ccsc1C(Cc1ccccc1)NC(=O)CNC(=O)C1CC1` (stereo not given) the value was 69.9%; for `Cn1c(CN2CCOCC2)cc(=O)c(O)c1CN1CCCCC1`, -211%.
For `CN1CCN(CCCNS(=O)(=O)Cc2ccccc2F)CC1` the value was 18.6%; for `Cc1[nH]c2ccccc2c1-c1ccnc(N[C@@H](C)CO)n1`, -21.2%.
As to `c1ncn(CC2CCCN2Cc2cn3ccsc3n2)n1` (stereo not given), the INHIBITION is recorded as -64.9%.
As for `Cc1csc2ncnc(N3CCC(Cn4cc(C(C)(C)N)nn4)CC3)c12`, the INHIBITION is on record as 35%.
For `O=C(CNCCn1cccn1)NCC1(c2ccccc2)CCC1` the value was -77%.
With `c1cnc(N2CCOC3(CCN(CC4CCOC4)CC3)C2)nc1` (stereo not given), the INHIBITION is on record as -13%.
For `Cc1ccc(N2CC[C@H](OCC3CC3)[C@@H]2Cc2cccnc2)nn1` the value was -79.3%; for `COc1ccccc1C(=O)N1CCOCC1c1c(C)n[nH]c1C` (stereo not given), 57.5%.
For `CCN(C(=O)CN1CCCC1c1ccc(OC)cc1)c1ccccc1` (stereo not given), the INHIBITION is 18.8%.
For `N#Cc1cn(C2CC2)c(=O)n(CC(O)c2ccccc2F)c1=O` (stereo not given) the value was -128%.
For `c1ccc(OCCNC2=NCCCN2)cc1`, the INHIBITION turned out to be 16.3%.
For `Cc1nn(C)c(N2CCOCC2)c1CNCc1ccnc(N(C)C)c1` the value was -24.8%; for `CN(Cc1noc(C(C)(C)C)n1)C1CCCN(c2cccnn2)C1` (stereo not given), -18.2%.
With `CNC(=O)[C@H]1C[C@H]2CN(C(=O)NC(C)C)C[C@@H]1O2`, the INHIBITION is given as -50%.
For `CCN(CC)Cc1cn2c(n1)CN(C(=O)Cc1ccsc1)CC2`, the INHIBITION was found to be -53.3%.
As for `CCn1ncc(CN2C[C@@H]3CCCN3C[C@@H]2CCSC)c1C`, the INHIBITION is on record as -116%.
Next, `CS(=O)(=O)CCNC(=O)Nc1sc2ccccc2c1Cl`: -95%; `Cn1ccnc1C(=O)N1CCC2(CCCN2CC2CC2)CC1`: -104%.
Next, `CC(NCc1cnc(N2CCOCC2)nc1)c1ccc(Cl)s1` (stereo not given): -25.9%; `CN(C)C(=O)COc1ccccc1CN1CCCC2(C1)CN(C)C(=O)O2` (stereo not given): -37.9%; `CNC(=O)c1cn[nH]c1C1(C)CCCN(Cc2ccccn2)C1` (stereo not given): 61.9%.
In the case of `O=C(c1cccc(Cn2ccnc2)c1)N1CCCC(n2cccn2)C1` (stereo not given), the INHIBITION was found to be 61.4%.
Next, `O=C(CCN1CCCO1)N1CC[C@@H](c2ccc3ccccc3c2)[C@H](O)C1`: 15.7%; `Cc1cc(Cl)ccc1C(=O)N1C[C@H](C2CC2)[C@@H](N)C1`: 61%; `CC(C)c1cc(C(=O)N2CCCC(Cn3cc(CO)nn3)C2)on1` (stereo not given): -137%.
For `Cc1cc(C(=O)N2CCN(C)CC2)nn1CC(=O)NCc1cccs1`, the INHIBITION is on record as -139%.
Take `O=S1(=O)NC(c2ccnc(N3CCOCC3)n2)=Nc2ccccc21`: the INHIBITION was -15.8%.
Next, `COc1ccsc1C(=O)NC1CCN(c2cccc(F)c2)CC1`: 27.7%.
`O=C(O)Cn1nc(C2CC2)c2c(-c3ccc(F)cc3)ccnc21`: the INHIBITION was -143%.
On to `CCOc1ccc(OCCN2CCC(N3CCNC3=O)CC2)cc1`, for which the INHIBITION amounted to -43.4%.
For `COc1ncc(NCc2ccc(Cl)c(Cl)c2)cc1C(N)=O` the value was -14%; for `Cc1cc(CN2CCN(C(=O)NC(C)c3cccnc3)CC2)no1` (stereo not given), 49.7%.
Consider `CC(C)[C@@H](N)C(=O)NCc1cccnc1N1CCc2ccccc2C1`, for which the INHIBITION was 29%.
For the compound `CCC(CN1CCCC1)n1cncc1-c1cnn(Cc2ccccc2)c1` (stereo not given), the INHIBITION is on record as 44.8%.
`CCCN1CCC(c2nc3ccc(NCc4ccccc4)cn3n2)CC1`: the INHIBITION amounted to -1.75%.
Next, `COCCN1CCC2(CC1)CCN(Cc1ccccn1)CC2`: 52.2%; `Cc1ccc(N2N=C(C(=O)N(C)Cc3ccco3)NCC2=O)cc1`: -13.2%; `COc1cc(C(=O)NCC2CC2)nc2c(C)cc(F)cc12`: -103%.
Next, `CCc1cc(N2CCSCC2)n2nc(C)c(C)c2n1`: -90.3%; `Cc1nn(C)c(N2CCOCC2)c1CNCc1cscn1`: 56.6%; `Cc1cc(N2CCC(c3ncc[nH]3)CC2)cc(C)n1`: -26.7%.
In the case of `CN(C)c1nc2c(c(N3CCC4(CC3)CNC(=O)C4)n1)CCCC2`, the INHIBITION was -6.41%.
For `O=C(O)Cn1nc(C2CC2)c2c(-c3cccs3)ccnc21` the value was -7.45%.
Next, `O=C(Cn1cccn1)Nc1ccc(N2CCOCC2)cc1`: -6.33%.
With `Cc1cc(NC(=O)CN(c2ccccc2)C(C)C)on1`, the INHIBITION is reported as -5.31%.
Next, `CC(C)Oc1ccc(C(=O)N2CCCCC2Cn2cccn2)cn1` (stereo not given): 64.8%; `O=C1Nc2ccccc2C1C1CCN(C(=O)C2CC2)CC1` (stereo not given): -87.8%; `CN(C)CC1CSCCCN1C(=O)c1ccc(-c2ccccc2)cc1` (stereo not given): 6.37%.
Next, `CCn1cc(CNCC(c2ccc(Cl)cc2)n2cccn2)cn1` (stereo not given): 60.8%; `Cc1cc(C)n(CC2CN(CC(=O)NCc3ccccn3)CCO2)n1` (stereo not given): -102%.
For the compound `CCOc1ccc(N2CCCN=C2NC(=O)c2ccc(Cl)cc2)cc1`, the INHIBITION is listed as -71.7%.
Next, `CC1=C(c2ccc(Cl)cc2)S(=O)(=O)N=C1N1CCc2ccccc21`: -35.6%.
Turning to `CN(C(=O)C1CCN(Cc2cnc3ccccn23)CC1)c1ccccc1`, the INHIBITION is 10%.
Take `Cc1ccc2c(c1)C(NCc1ncnn1C)CC2` (stereo not given): the INHIBITION is reported as -64.9%.
As for `CC(CNC1CCN(c2ccccn2)CC1)Oc1ccc(F)cc1` (stereo not given), the INHIBITION is on record as 49.1%.
For `CNC(=O)C1CCC2(CCN(c3nncs3)CC2)CO1` (stereo not given) the value was -79.1%; for `CN1CCCC[C@@H]2[C@H]1[C@@H](c1ccccc1)CCN2C(=O)c1ccccc1`, -15.8%; for `CCN(CC)CC1CN(Cc2ccc(C)s2)Cc2nccn2C1` (stereo not given), 66.7%.
For `CCCn1nc2c(cc1=O)CN(c1ncnc3sccc13)CC2` the value was -82.2%; for `CN(Cc1csc(-c2cnn(C)c2)n1)CC1CCN(CCO)CC1`, -6.54%; for `CN(C)CCn1c(=O)n(C)c(=O)c2ccccc21`, -7.78%.
Next, `CN(C)C(=O)c1ccc2c(c1)nc(N1CC[C@H](O)C1)n2C`: -58.1%.
As for `Cc1ccc(N2CCC3(CCN(Cc4ccccn4)CC3)CC2)nn1`, the INHIBITION is -21.1%.
`CCN(C)C(=O)CCN(C)Cc1cnc(C)s1`: the INHIBITION amounted to -125%.
Consider `COCCN1CCC2(CC1)CC(NC(=O)COC)c1ccccc1O2` (stereo not given), for which the INHIBITION is recorded as -38.3%.
For `O=C(C1=COCCO1)N1CC(Oc2nc3c(C(F)(F)F)cccc3s2)C1` the value was -41.7%.
On to `CCCn1nccc1NC(=O)CN1CCc2cnc(C(C)C)nc2C1`, for which the INHIBITION is -4.64%.
`Cc1cc(C)c(CNC(=O)N(C)Cc2ccc3c(c2)OCO3)c(=O)[nH]1`: the INHIBITION was -71.6%.
For `Cc1cnccc1-c1cnn(CCNC(=O)c2ccccn2)c1C1CC1` the value was 40.2%; for `CCCC1(CNCc2ncc[nH]2)CCC1`, 26.4%.
For `CC(C)(C)n1nc(C2CC2)cc1C(=O)NC1CCN(CC(N)=O)CC1` the value was -56.9%; for `Cc1nc(CN(C)C2CCN(Cc3c(C)noc3C)C2)no1` (stereo not given), -19.4%; for `COc1ncc(CN2C[C@@H]3CC[C@@](O)(c4ccc(C)cn4)[C@@H]3C2)cn1`, -72.4%.
`Cc1ccc(CN2Cc3ccccc3OC3(CCC(CO)CC3)C2)s1` (stereo not given): the INHIBITION is reported as -106%.
For `Cc1cc(-c2nn(C)c(Cl)c2CN2Cc3ccccc3C(O)C2)no1` (stereo not given) the value was 53.8%; for `CCOCC1CCN(C(=O)Nc2ccc3c(c2)CCCO3)C1` (stereo not given), -50.7%.
For `O=C(c1cccn1-c1ccc2c(c1)OCCO2)N1CCCC1` the value was 9.62%.
Next, `Cc1nn(CCO)c(C)c1CNC1CCC(C)(C)c2ccccc21` (stereo not given): 69.2%.
`O=C1CCCCCN1Cc1ncnn1Cc1c(F)cccc1Cl`: the INHIBITION is -29.5%.
In the case of `CN(C)c1nc(N)nc(CN2CCCC2c2cccs2)n1` (stereo not given), the INHIBITION was determined as 52%.
As for `CN1CCc2cc(C(CNS(=O)(=O)c3cccs3)N3CCCC3)ccc21` (stereo not given), the INHIBITION is listed as 15.5%.
For `O=C(NCCc1ccccn1)[C@@H]1CC[C@@H]2[C@@H](CCN2Cc2ccoc2)O1` the value was -60.9%; for `Cc1ccc(C(CNCc2cccc3c2OCO3)N2CCOCC2)o1` (stereo not given), 65.7%; for `Cc1cc2c(N)nc(=O)n(CC(=O)Nc3cccc(Cl)c3)c2s1`, -44.3%.
With `CC1CCCN(CCNC(=O)c2ccn(-c3cccc(F)c3)n2)C1` (stereo not given), the INHIBITION is reported as 68%.
Next, `FC(F)(F)c1nc(NC2CCCCC2)c2ccccc2n1`: -10.5%; `CC1CN(Cc2ccccc2Cn2cccn2)CCN1C` (stereo not given): 48.4%; `CSc1ccc(C(C(=O)O)N2CCC(CO)CC2)cc1` (stereo not given): -79.3%.
Consider `c1ccc(Cn2cccn2)c(CN2CCCCC2CCn2ccnc2)c1` (stereo not given), for which the INHIBITION stood at 64.4%.
For `CN1CCc2nc(C3CCCCN3Cc3ccccc3Cl)ncc2C1` (stereo not given) the value was -32.4%; for `CC(C)Cn1nc(-c2ccc(C(=O)O)cc2)cc1-c1ccc(F)cc1`, -57.3%; for `C=C/C=c1\c(=C/C)oc2c(NCc3ccccc3)nc(C)nc12`, 3.94%.
Next, `CN(Cc1ccccc1)CC1CC2(CO1)CN(c1nncs1)C2` (stereo not given): -0.698%.
As to `CCC(=O)N1CCCC1c1nc(N(C)C)ncc1-c1ccc(Cl)cc1` (stereo not given), the INHIBITION was 19.6%.
Next, `O=C1CN(c2ccc(CNc3cncc(-n4cccn4)n3)cc2)CCN1`: 52%; `Cc1nnc(CN2C[C@@H]3CC[C@H]2CN(C2Cc4ccccc4C2)C3)o1`: 38.4%; `c1cncc(C[C@@H]2CC[C@H](CN3CCCOCC3)O2)c1`: -54%.
`COc1cc(CNCc2ccc(NC(=O)NC(C)C)cc2)cc(OC)c1`: the INHIBITION is -65.3%.
For `CO[C@H]1CN(Cc2c(C)ccc3ncccc23)CC[C@H]1N` the value was 67.2%.
`CC(Cn1cncc1-c1cnn(C2CCCCC2)c1)N1CCCCC1` (stereo not given): the INHIBITION was 13.6%.
Turning to `Cc1nc(CN2CCCC(CCc3ccccc3C)C2)c[nH]1` (stereo not given), the INHIBITION is 14.6%.
As to `COc1ccccc1-n1nc(CC(C)C)nc1Cc1nnc(N)s1`, the INHIBITION is recorded as -59.7%.
With `COc1ccc(CN2CCC3(CC2)CN(c2ccccn2)CCO3)cc1`, the INHIBITION worked out at 62.3%.
Next, `COc1ccc(F)c(CN(CCCn2ccnc2)Cc2ccc(C)s2)c1`: 39.5%.
Next, `CC(O)CN1CCC(CN(C)C(=O)NC2CC2)CC1` (stereo not given): -50.7%; `Cc1noc(C)c1CN1CCC(c2nc3cc(Cl)ccc3o2)CC1`: 58.5%.
